About 83,000 compounds went through this panel and 20% of them were active in at least one assay; those are over-represented in the sample as a whole.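 Activity criterion: percent growth below 10, measured after cells in 96-well plates were exposed to a single compound concentration for 48 hours.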 Values without a mark were called inactive. Calls of active or inactive are those of the source.

Some test systems named below: HCT-15 colon; HT29 colon; SNB-75 CNS; SNB-19 CNS; U251 CNS; PC-3 prostate; SK-MEL-5 melanoma; UACC-62 melanoma; LOX IMVI melanoma; SK-MEL-28 melanoma; SK-MEL-2 melanoma; EKVX NSCLC; SN12C renal; UO-31 renal; TK-10 renal; ACHN renal; CAKI-1 renal; A498 renal; CCRF-CEM leukemia; MOLT-4 leukemia.
What all share (test): NCI-60 one-dose screen, 48 h (100 = growth as untreated, 0 = no growth, -100 = all killed)
Conditions in all cases: 10 µM unless noted

Take `CN(C)CCCC1(c2ccc(F)cc2)OCc2cc(-c3csc4ccccc34)ccc21` (stereo not given): the growth with HCT-15 colon was -59.7% (active); with HT29 colon, -29.2% (active); with SNB-75 CNS, 29.7%; with SNB-19 CNS, -35.6% (active); in the test on U251 CNS, -57.1% (active); with PC-3 prostate it was 30%. Further, the growth in the test on SK-MEL-5 melanoma is -45.7% (active); with UACC-62 melanoma, -86.3% (active); with LOX IMVI melanoma, -97.9% (active); in the test with SK-MEL-28 melanoma, -84% (active); in the test with SK-MEL-2 melanoma, 62.6%; in the test with EKVX NSCLC, 55.3%. The growth is 39.7% with SN12C renal; 2.29% (active) in the test on UO-31 renal; 62.1% with TK-10 renal; 0.407% (active) in the test with ACHN renal; 4.7% (active) with CAKI-1 renal; 90.2% in the test on A498 renal. Moreover, the growth with CCRF-CEM leukemia was -14.3% (active); in the test on MOLT-4 leukemia it was -15.6% (active).
As for `CCN1C(=O)N(CC)C2C1NN=c1s/c(=C\c3ccc(OC)cc3)c(=O)n12` (stereo not given), the growth in the test on HCT-15 colon was 10.3%; in the test on HT29 colon it was 3.44% (active); with SNB-75 CNS it was 23%; in the test with SNB-19 CNS, 26.9%; in the test on U251 CNS it was 7.45% (active); in the test on PC-3 prostate it was 26.5%. Moreover, the growth is -10.8% (active) in the test with SK-MEL-5 melanoma; 23.9% in the test with UACC-62 melanoma; 17.1% in the test with LOX IMVI melanoma; 56.4% in the test on SK-MEL-28 melanoma; 34.5% in the test on SK-MEL-2 melanoma; 51.9% in the test on EKVX NSCLC. In addition, the growth in the test with SN12C renal is 24.9%; with UO-31 renal, 39.3%; with TK-10 renal, 66.2%; in the test on ACHN renal, 28.5%; in the test with CAKI-1 renal, 25.5%; in the test with A498 renal, 11.8%. The growth in the test on CCRF-CEM leukemia was 9.06% (active); in the test on MOLT-4 leukemia, 14%.
For `COc1cccc(CNc2c3ccccc3nc3ccccc23)c1OC`, the growth in the test on HCT-15 colon was 19.8%; in the test on HT29 colon, 14.4%; with SNB-75 CNS it was 68%; in the test on SNB-19 CNS, 35.5%; in the test with U251 CNS, 34.5%; with PC-3 prostate it was 37.6%. In addition, the growth in the test on SK-MEL-5 melanoma was 55.8%; with UACC-62 melanoma, 51.3%; in the test with LOX IMVI melanoma it was 13%; in the test on SK-MEL-28 melanoma, 66.1%; in the test with SK-MEL-2 melanoma, 79.2%; in the test with EKVX NSCLC, 36.3%. Also, the growth was 30.9% in the test on SN12C renal; 25.2% in the test on UO-31 renal; 59.5% in the test on TK-10 renal; 21.1% in the test on ACHN renal; 33.7% in the test on CAKI-1 renal; -4.13% (active) with A498 renal. Moreover, the growth in the test on CCRF-CEM leukemia is 39.5%; in the test on MOLT-4 leukemia it was 17.9%.
Regarding `CC(O)CNC(Cc1ccccc1)c1ccc2c(c1)OCO2` (stereo not given), the growth in the test on HCT-15 colon is 104%; in the test with HT29 colon it was 65.5%; in the test on SNB-75 CNS, 90.2%; in the test with SNB-19 CNS, 101%; in the test with U251 CNS, 97.3%; in the test on PC-3 prostate, 65.8%. In addition, the growth is 100% in the test on SK-MEL-5 melanoma; 91.4% in the test on UACC-62 melanoma; 92.5% with LOX IMVI melanoma; 72.3% with SK-MEL-28 melanoma; 65% with SK-MEL-2 melanoma; 96.6% with EKVX NSCLC. Besides, the growth in the test on SN12C renal is 105%; with UO-31 renal it was 69.7%; with TK-10 renal, 82.9%; in the test with ACHN renal, 101%; with CAKI-1 renal, 93.1%; in the test with A498 renal, 89.9%. Besides, the growth is 96.3% in the test on CCRF-CEM leukemia and 95.4% in the test on MOLT-4 leukemia.
On to `Cc1ccc(S(=O)(=O)c2nc(-c3ccccc3)oc2SCC(N)=O)cc1`, for which the growth is 95.3% in the test with HCT-15 colon; 85.7% in the test with HT29 colon; 90.4% in the test on SNB-75 CNS; 99.5% in the test with SNB-19 CNS; 105% in the test with U251 CNS; 85.6% with PC-3 prostate. Further, the growth in the test with SK-MEL-5 melanoma is 94.9%; in the test on UACC-62 melanoma it was 105%; with LOX IMVI melanoma it was 96%; with SK-MEL-28 melanoma it was 108%; with SK-MEL-2 melanoma, 94.3%; with EKVX NSCLC, 95.8%. The growth in the test with SN12C renal was 106%; in the test with UO-31 renal it was 85.5%; with TK-10 renal, 85.7%; in the test on ACHN renal, 99.5%; with CAKI-1 renal it was 87.3%; in the test with A498 renal, 80.3%. For the same compound, the growth is 102% in the test on CCRF-CEM leukemia and 90.6% in the test with MOLT-4 leukemia.
Take `CC(=O)c1c(Nc2cccc(F)c2)[nH]c2c(Cl)cc(Cl)c(Cl)c2c1=O`: the growth is 8.24% (active) in the test with HCT-15 colon; 4.86% (active) with HT29 colon; -9.54% (active) in the test with SNB-75 CNS; 16.6% in the test with SNB-19 CNS; 3.22% (active) in the test with U251 CNS; 10.3% with PC-3 prostate. For the same compound, the growth with SK-MEL-5 melanoma was -68.7% (active); with UACC-62 melanoma, -18.7% (active); in the test with LOX IMVI melanoma, 9.99% (active); in the test with SK-MEL-28 melanoma, 5.27% (active); in the test with SK-MEL-2 melanoma, -37.5% (active); with EKVX NSCLC it was 10.8%. Moreover, the growth in the test with SN12C renal is -0.0775% (active); in the test on UO-31 renal, 6.24% (active); in the test on TK-10 renal, 12.5%; in the test with ACHN renal it was 2.02% (active); with CAKI-1 renal, -5.89% (active); in the test on A498 renal, -41.6% (active). For the same compound, the growth is 8.65% (active) with CCRF-CEM leukemia and 4.94% (active) in the test on MOLT-4 leukemia.
As for `Cc1cc(C(=O)CCCC(=O)c2cc(C)c(O)c(C)c2)cc(C)c1O`, the growth is 79.2% with HCT-15 colon; 92.3% with HT29 colon; 69.7% in the test with SNB-75 CNS; 88.1% in the test on SNB-19 CNS; 89.6% in the test with U251 CNS; 84.1% in the test with PC-3 prostate. Further, the growth is 29.2% with SK-MEL-5 melanoma; 96.8% in the test with UACC-62 melanoma; 87.2% in the test with LOX IMVI melanoma; 105% in the test with SK-MEL-28 melanoma; 101% in the test with SK-MEL-2 melanoma; 111% in the test on EKVX NSCLC. Also, the growth with SN12C renal is 97.8%; in the test with UO-31 renal, 83.6%; in the test on TK-10 renal it was 105%; in the test on ACHN renal it was 91%; with CAKI-1 renal, 93.5%; in the test on A498 renal, 91.9%. The growth was 96.6% with CCRF-CEM leukemia and 106% in the test on MOLT-4 leukemia.
Take `N#Cc1ccc(/C=C/c2cn(-c3ccccc3)nc2-c2cccc([N+](=O)[O-])c2)cc1`: the growth was 65.4% in the test with HCT-15 colon; 53.2% with HT29 colon; 27.3% in the test with SNB-75 CNS; 21.6% in the test on SNB-19 CNS; 46.7% in the test with U251 CNS; 44.3% in the test with PC-3 prostate. For the same compound, the growth was 72.7% in the test with SK-MEL-5 melanoma; 77% with UACC-62 melanoma; 77.4% in the test on LOX IMVI melanoma; 66.3% in the test on SK-MEL-28 melanoma; 76.3% with SK-MEL-2 melanoma; 66.8% in the test on EKVX NSCLC. Also, the growth in the test on SN12C renal is 48.1%; with UO-31 renal, 79.3%; with TK-10 renal, 76.9%; in the test with ACHN renal, 32.7%; in the test on CAKI-1 renal, 71.1%; in the test with A498 renal it was 97%. The growth is 88.3% with CCRF-CEM leukemia and 97.6% with MOLT-4 leukemia.
